# esBAF inh: inhibitors of esBAF chromatin remodeling in mouse ES cells; Bmi1-luciferase knock-in reporter, 24 h; 100% = twice the neutral-well signal; AID 602393; reporter increase, % at 12.5 µM; actives 2% (n = 350,000); in the data active = activation above about 40%; inconclusive = no clear call, values can overlap the other calls;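 note: a rise in the Bmi1 reporter signal indicates esBAF inhibition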
# HSF1 activator: increases HSF-1 driven luciferase reporter signal | NIH3T3-HGL HSF-1 luciferase reporter, MG132, 8 h; 100% = twice DMSO control signal | activation, % at 9 µM | actives 1.7% (n = 300,000) | AID 504408;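 active = mean replicate activation of at least 50% with a set share of replicates each reaching 50%; inconclusive = only one of those two conditions met; inactive = mean below 50% and too few replicates reaching it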
# Wnt bcat act: Wnt/beta-catenin pathway activation; Wnt/beta-catenin reporter cell assay, activator, plate reader; activation, % at 9.35 µM; actives 1.2% (n = 300,000); AID 743398; in the data active = activation above about 30%, passing the limit was not always enough; inconclusive = no clear call, values can overlap the other calls
# HSF1 inhib: HSF1 inhibition. NIH3T3-HGL HSE-luciferase, MG132-induced, luminescence 8 h; stronger effect = lower value. activity change, negative = inhibition, % at 7.5 µM (by protocol). actives 0.77% (n = 300,000);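 active = more than half of replicate wells show activity change below -50%, luminescence cut by over half; inconclusive = some wells, but at most half, below -50%; inactive = no replicate well below -50%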;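 note: luciferase reports HSF-1 transcriptional activity via heat shock element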
# MITF act: activators of MITF-driven TRPM1 promoter activity in SK-MEL-5 cells; SK-MEL-5 TRPM1-promoter luciferase, 24 h; % of positive control, neutral wells = 0; activation, % at 12.5 µM; actives 0.75% (n = 300,000); AID 588334;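 active = mean activation of at least 80% with every replicate also reaching 80%; inconclusive = mean reaches 80% but some replicate falls short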
# Numbers stand for hits; . = inactive; ? = inconclusive; / = no result given. Rows were chosen to be rich in hits. Some 3.8% of all compounds tested hit in one or more screens of this group.
SMILES,esBAF inh,HSF1 activator,Wnt bcat act,HSF1 inhib,MITF act
Cc1cc2c(ncn2C)c(NS(=O)(=O)c2cc(Cl)ccc2Cl)c1C,.,140,.,.,/
Cc1noc(C)c1NC(=O)N(C)C[C@@H]1Oc2ncc(C#Cc3ccccc3)cc2C(=O)N([C@H](C)CO)C[C@@H]1C,.,/,/,/,/
COc1cc(OC)nc(Oc2ccccc2C(=O)Oc2ccc(Cl)cc2)n1,.,.,.,-86,.
COc1ccc(NC(=O)/C=C/c2cccc(F)c2)cn1,/,.,36.0,.,.
CCOC(=O)c1cnc2ccccc2c1NCc1ccco1,/,.,.,.,/
O=C(c1ccc2nc(Cc3cccc(Cl)c3)oc2c1)N1CCOCC1,/,.,.,.,102
O=C(CSc1nnc(Cc2ccccc2)o1)N1CCCC1,/,.,.,.,.
C/C=C/c1cnc2c(c1)C(=O)N([C@H](C)CO)C[C@H](C)[C@H](CN(C)C(=O)C1CCCCC1)O2,.,/,/,/,/
Cc1ccc2c(c1)N=C(c1ccccc1)CC(C(Cl)Cl)=N2,.,61,.,.,/
Cc1c(Cl)c(C(=O)NNC(=S)Nc2ccc(F)cc2)nn1C,.,58.9,.,.,.
CCC(=O)Nc1ccc2c(c1)OC[C@H](C)N(Cc1cccc(F)c1)C[C@@H](C)[C@H](OC)CN(C)C2=O,.,/,/,/,/
Cc1nc2ccccc2c(=O)n1/N=C/c1ccc(N(C)C)cc1,.,.,.,.,.
CCCNC(=O)N1[C@H](CO)[C@H](c2ccccc2)[C@H]1CNC(=O)c1cccc(F)c1,.,/,/,/,/
COc1ccc(C)c2sc(=NC(=O)c3ccc(C(C)=O)cc3)n(C)c12,/,.,.,.,?
COc1ccccc1-c1cnc2c(c1)C(=O)N([C@@H](C)CO)C[C@H](C)[C@H](CN(C)Cc1cccc(F)c1)O2,.,/,/,/,/
C[C@H](CO)N1C[C@H](C)[C@H](CN(C)C(=O)CN(C)C)Oc2cc(C3=CCCCC3)ccc2S1(=O)=O,.,/,/,/,/
O=C(C[C@@H]1C[C@H]2c3cc(NS(=O)(=O)c4ccccc4)ccc3O[C@H]2[C@@H](CO)O1)NCC1CC1,.,/,/,/,/
COC(=O)c1ccc(NC(=O)C2C3C=CC(O3)C2C(=O)O)cc1 (stereo not drawn),56.8,.,/,.,.
C[C@H]1CCCCO[C@H](CN(C)S(=O)(=O)c2cn(C)cn2)[C@@H](C)CN([C@@H](C)CO)C(=O)c2cc(NS(=O)(=O)c3ccc(F)cc3)ccc2O1,.,/,/,/,/
COc1cccc(NC(=O)Nc2nc(-c3ccc(OC)c(OC)c3)cs2)c1,43,.,.,.,.
O=C(COC(=O)c1ccccc1O)NCCC1=CCCCC1,/,.,.,.,.
O=C(Cc1ccncc1)NCC[C@H]1CC[C@H](NC(=O)Nc2cccc(F)c2)[C@@H](CO)O1,.,/,/,/,/
O=C(/C=C/c1ccc([N+](=O)[O-])cc1)Nc1cccnc1,.,54,38,.,.
C[C@@H]1CN([C@H](C)CO)C(=O)c2cc(C3=CCCCC3)cnc2O[C@H]1CN(C)C(=O)c1cccnc1,.,/,/,/,/
Nc1nc(-c2ccc([N+](=O)[O-])cc2)cs1,/,.,/,.,.
SMILES,esBAF inh,HSF1 activator,Wnt bcat act,HSF1 inhib,MITF act
Cc1cc(N/C=C/C(=O)c2ccc(Br)cc2)no1,81,55,33,.,105
N/C(=N\OC(=O)c1cc(Cl)ccc1Cl)c1ccncc1,/,.,.,.,.
Cc1ccc2oc(-c3ccc(NC(=O)CC(C)C)cc3)nc2c1,50.4,.,.,.,100.7
CCOC(=O)C/C(=N\Nc1ncnc2ccccc12)c1ccccc1,43,.,.,.,.
CNC[C@@H]1Oc2c(NS(=O)(=O)c3ccc(OC)cc3)cccc2C(=O)N([C@H](C)CO)C[C@@H]1C,.,/,/,/,/
O=C(O)/C=C/c1ccc(O)cc1,.,.,.,.,.
CCCNC(=O)Nc1ccc2c(c1)C(=O)N(C)C[C@@H](OC)[C@@H](C)CN(C(=O)c1ccccc1F)[C@@H](C)CO2,.,/,/,/,/
C[C@H]1CCCCO[C@H](CN(C)C(=O)Nc2ccccc2)[C@@H](C)CN([C@@H](C)CO)C(=O)c2cc(NS(=O)(=O)c3ccc(Cl)cc3)ccc2O1,.,/,/,/,/
O=C(COC(=O)c1n[nH]c2ccccc12)NC1CCCCC1,.,/,.,/,.
Cc1cccc(C)c1NC(=O)CNC(=O)C(C)N1CCCCC1 (stereo not drawn),.,/,.,/,.
COc1cc2c(cc1OC)C(c1cc(Br)ccc1F)N(C(=O)CCl)CC2 (stereo not drawn),.,.,.,-97,.
Cc1cc(=O)[nH]c(N=N/C(=N/Nc2ccc(O)cc2)c2ccccc2)n1,49.4,.,/,.,.
COc1ccc(C(=O)NCCn2cc(SCC(=O)NCc3ccco3)c3ccccc32)cc1,52,.,/,.,.
CC(=O)Nc1ccc(NC(=O)c2ccc(Cn3cc(Cl)cn3)cc2)cc1,/,/,/,/,.
CC(C)(C)OC(=O)C[C@@H]1C/C=C\C[C@@H](CC(=O)N[C@H](CO)Cc2ccccc2)C(=O)N2CCC[C@@H]2COC1=O,.,/,55.6,/,.
COc1cc2ccccc2cc1C(=O)NC1CCCC1,96.4,/,.,/,.
O=C(Nc1ccc2ncccc2c1)c1cccc(Br)c1,?,?,33,.,.
CC1CCc2nc(NC(=O)CSc3nc4ccccc4o3)sc2C1 (stereo not drawn),.,.,/,-59.4,.
CC(=O)Nc1nc2cc3c(cc2s1)OCCO3,.,.,?,.,/
C=CCOn1c(=O)c(-c2cc3ccccc3o2)[n+]([O-])c2ccccc21,54,.,/,.,.
Cc1ccc(NC(=O)CS(=O)c2ccccc2N)c(C)c1 (stereo not drawn),50.4,.,.,.,.
Cc1ccc(O)c(-c2cc(-c3cccc(Br)c3)n[nH]2)c1,.,67,.,.,.
C[C@H](CO)N1C[C@H](C)[C@@H](CN(C)CC2CCCCC2)Oc2ccc(NS(=O)(=O)c3cn(C)cn3)cc2C1=O,.,/,/,/,/
O=C(O)c1ccc(NCc2cccnc2)cc1,97,/,46,/,.
COc1cc(OC)c2c(c1)O/C(=C\c1ccccc1)C2=O,58,.,.,.,/
SMILES,esBAF inh,HSF1 activator,Wnt bcat act,HSF1 inhib,MITF act
CCOC(=O)c1nnc(-c2ccccc2)nc1Sc1ccccc1Cl,.,159,/,.,.
CCOc1ccccc1NC(=O)CCS(=O)(=O)c1ccc(OC)cc1,/,.,.,.,.
CCCCOC(=O)Nc1ccc2c(C)cc(=O)oc2c1,68,.,59,.,/
COc1ccc(NC(=O)Nc2ccc3c(c2)[C@@H]2C[C@@H](CC(=O)NCc4ccccn4)O[C@@H](CO)[C@@H]2O3)cc1,.,/,/,/,/
Clc1ccc(-c2csc(N3CCCCCC3)n2)cc1,.,.,.,.,/
CN1c2ccc(-c3cccc(C#N)c3)cc2[C@@H]2[C@@H](CCN2S(=O)(=O)c2ccccc2)[C@H]1CO,.,/,/,/,/
O=C(CC12CC3CC(CC(Br)(C3)C1)C2)Nc1nncs1,.,.,.,.,.
N#C/C(=C\c1ccc(Sc2ccccc2)o1)c1nc2ccccc2[nH]1,/,.,.,.,121
Cc1cc(F)ccc1-c1cc(C(=O)NC2CCCCC2)[nH]n1,62,/,.,/,/
O=C(NC(C(=O)c1ccccc1)N1CCCCC1)c1ccccc1 (stereo not drawn),.,82,.,.,/
O=C(Nc1ccc2c(c1)CCC2)c1cnc(Cl)c(Cl)c1,/,58,.,.,.
COc1ccc(CC(=O)Nc2nc3ccccc3[nH]2)cc1,/,.,.,.,.
O=C(NCc1ccco1)c1cc(-c2ccc3c(c2)OCO3)on1,.,71,/,.,.
Cc1ccccc1-c1cnc(C(O)c2ccccc2)[nH]1 (stereo not drawn),49,/,.,/,/
Cc1ccccc1OCc1nc(-c2ccc(NC(=O)c3cccs3)cc2)no1,/,.,.,.,.
